Results from PubChem BioAssay AID652067 (The Scripps Research Institute Molecular Screening Center, 2013).
About 5,400 (1.5%) of roughly 370,000 compounds were called active.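 The calls were made as follows: active = activation above the mean of all tested compounds plus 3 SD (cut at about 5.5% in these data); inactive = the rest.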 The entries come from a sample that favours actives as a whole.

System: DAF-12 nuclear receptor (Haemonchus contortus)
Test: hcDAF-12 driven luciferase reporter activation – cell-based, luminescence, HEK293, lit1-tk-luc reporter, primary screen (AID 652067);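 also: 100% = response to 3 µM Δ7-dafachronic acid high control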
Settings: HEK293 hcDAF-12 lit1-tk-luc reporter, at 6.8 µM, stronger effect = higher value, 0% DMSO, 100% Δ7-dafachronic acid

activation, inactive:
O=S(=O)(c1ccc(Br)cc1)c1nc(-c2ccccc2)oc1N1CCOCC1 1.01%
CCOC(=O)C1CCN(C(=O)C(C)(C)NC(=O)Nc2ccccc2Cl)CC1 -0.1%
CN(NC(=O)C1CC(=O)N(c2ccccc2)C1)C1=NS(=O)(=O)c2ccccc21 (stereo unspecified) 1.93%
Cc1ccc(C(=O)C2CCN(CC(=O)NCCC(C)C)CC2)cc1 -1.66%
NS(=O)(=O)c1cc(C(=O)NCCOc2ccccc2)c(Cl)cc1Cl -2.95%
CCOC(=O)[C@]12CCCC3=C1N(CCC3)C(=O)[C@@H](CC(=O)NCc1cccs1)C2 -2.04%
O=C(c1ccc2c(c1)N(Cc1ccc(F)cc1)C(=O)c1ccccc1S2(=O)=O)N1CCN(c2ccccn2)CC1 -2.49%
COc1cccc(C2c3[nH]c4ccccc4c3CCN2Cc2cccc(C)n2)c1 (stereo unspecified) 3.77%
CN(Cc1ccccc1)C(=O)COC(=O)/C=C/c1ccc2c(c1)OCO2 -1.03%
O=C(CCS(=O)(=O)c1ccccc1)Nc1ccc(Cl)c(Cl)c1 0.35%
Cc1nc(NC(=O)C(C)(C)C)sc1[N+](=O)[O-] -0.38%
CCCCOCCCNC(=O)C[C@H]1C[C@@]2(C(=O)OC)C(=C[C@H](COCc3ccccc3)O[C@@H]2C)N(Cc2cccc3ccccc23)C1=O -1.88%
CNc1ccc([N+](=O)[O-])cc1C(=O)O -0.16%
O=S1(=O)c2c(NCc3ccco3)cccc2Oc2ccccc2CN1Cc1cn(Cc2cccc(C(F)(F)F)c2)nn1 -2.46%
Cc1ccccc1Nc1nc(N)nc(COC(=O)CCC(=O)c2ccc(F)cc2)n1 -0.96%
C#CCNC(=O)C[C@H]1C[C@@]2(C(=O)OC)C(=C[C@H](C(C)C)O[C@@H]2C2CC2)N(Cc2ccco2)C1=O -0.47%
NC(N)=N/N=C/c1ccc(OCc2ccc(Cl)cc2Cl)cc1 -1.35%
O=C(OC12CCCN(C1)/C(=C/c1ccccc1)C2)c1ccco1 (stereo unspecified) -0.35%
O=C(Cc1c[nH]c2ccccc12)N/N=C/c1cccc(F)c1 -2.14%
COC(=O)C1=C(C)N(Cc2ccccc2C(F)(F)F)C(=NCc2ccc(OC)cc2)NC1c1cccc(C(F)(F)F)c1 (stereo unspecified) 0.01%
Cc1ccccc1CN1CCCCC(NC(=O)Nc2ccccc2F)C1=O (stereo unspecified) -3.94%
COc1ccc(CC(=O)NCc2nnc(SCC(=O)Nc3nccs3)n2C)cc1 -1.09%
O=C(CSc1nnc(Cc2ccccc2)n1-c1ccccc1)N1CCOCC1 -0.92%
O=C1CC[C@@H](COc2ccc3[nH]cc(-c4ccccc4)c3c2-c2ccccc2)N1 -1.8%
CCCCNC(=O)C[C@H]1C[C@@]2(C(=O)OC)C(=C[C@H](COCc3ccccc3)O[C@@H]2C)N(Cc2ccc(Cl)cc2Cl)C1=O -3.26%
O=C(C1CCCN1S(=O)(=O)c1ccccc1)N1CCc2ccccc2C1 (stereo unspecified) -0.91%
CN(C(N)=NC(=O)/C=C/c1ccccc1)C(C#Cc1ccccc1)Cc1ccccc1 (stereo unspecified) -0.54%
O=S1(=O)c2ccc(Br)cc2-n2nncc2CN1Cc1cccc(Cl)c1 0.57%
CCC(=O)c1cn(CCOc2ccccc2OC)c2ccccc12 -2.5%
CC(=O)c1ccc(NC(=O)c2sc3nc4n(c(=O)c3c2C)CCCCC4)cc1 3.47%
Cc1nc2ccc(NC(=O)C(F)(F)F)cc2o1 0.11%
CCOC(=O)C1CSCCS(=O)(=O)N1Cc1ccc(Cl)cc1 (stereo unspecified) -2.38%
CCOc1ccccc1C(=O)N1CCC[C@@H]1C(=O)N1CCC[C@H]1C(=O)NCc1ccccc1 -0.98%
Nn1c(SCC(=O)N2c3ccccc3Sc3ccccc32)nnc1-c1n[nH]c2c1CCC2 -2.66%
CCOc1ccc(C2c3[nH]c4ccccc4c3CCN2Cc2cccn2-c2ncccn2)cc1 (stereo unspecified) 1.92%
CCC(=O)c1c(CC)c2n3c1=CC[C@H]3CC(Br)C=2 (stereo partly specified) -2.16%
CCCCNC(=O)OC(C)CNC(=O)OC (stereo unspecified) -0.33%
Cn1cccc1C(=O)N1CCc2ccccc2C1 0.07%
CCC(c1nc2ccccc2[nH]1)n1c(=O)c(-c2cccs2)nc2ccccc21 (stereo unspecified) -1.27%
CC(OC(=O)c1cc2ccccc2[nH]1)C(=O)N(C)c1ccccc1 (stereo unspecified) 2.38%
COCC(=O)N[C@@H]1C[C@@H]2O[C@@H](CO)CC[C@@H]2O[C@@H]1CCc1ccc(-c2ccccc2)cc1 -2.01%
Cn1c(SCC(=O)NC2CCCCC2)nnc1-c1cc2ccccc2o1 -0.36%
Cc1ccc(OCc2nnc(SC/C=C/c3ccccc3)n2Cc2ccco2)cc1 -1.14%
Cc1nc2c(OCc3ccc(Cl)cc3Cl)cccn2c1N(C)CC1CC1 -1.39%
Nc1ncnc2c1ncn2[C@@H]1O[C@H](C(=O)N[C@@H](CCc2ccccc2)C(=O)N2CCCN(Cc3cccs3)CC2)[C@@H](O)[C@H]1O -0.84%
CC(=O)c1c(Nc2ccccc2)sc(C(=O)c2ccccc2)c1C -2.59%
Cc1ccc2[nH]c(C(=O)O)c(NC(=O)c3ccccc3[N+](=O)[O-])c2c1 3.39%
C=C(C)C1CC23C(=O)C4(C(=O)c5ccccc5)C[C@@]5(C)CCC(CC2C1(C)C)(C4=O)C35OC (stereo partly specified) -1.07%
CC(C)CNc1cccc2c1S(=O)(=O)N[C@H](CC(C)C)CO2 -1.3%
Cc1ccc(NC(=O)CN2CCc3ccccc3C2)cc1C -0.52%
CCN(CC)C(=O)CC[C@H]1CC[C@]2(CCCN(Cc3ccc(Cl)cc3)C2)O1 -0.52%
CC(CCc1ccccc1)NCC(O)c1cccc([N+](=O)[O-])c1 (stereo unspecified) -0.61%
CCCCN(C)C(=O)C1CCN(Cc2ccccn2)CC1 -1.01%
CCc1c(C)nc(SCC(=O)NC2CCCC2)[nH]c1=O -0.17%
Cc1[nH]nc2c1C(c1ccc(Br)cc1)NC2=O (stereo unspecified) 1.05%
Cc1ccc(NC(=O)c2cc(C)nn2-c2ccccc2)c(C)c1 -2.18%
COC(=O)[C@]12C[C@H](CC(=O)NCCC(C)C)C(=O)N(CCc3ccc(OC)c(OC)c3)C1=C[C@H](C(C)(C)C)O[C@@H]2C -0.99%
CN(CC(=O)NC(=O)Nc1ccccc1F)Cc1ccccc1 -0.6%
Cc1cc(NS(=O)(=O)c2ccc(NC(=O)CSc3nnc(SCc4ccc(F)cc4)s3)cc2)nc(C)n1 0.88%
Cc1ccc(-n2nc3c(c2NC(=O)CCC2CCCCC2)CS(=O)C3)cc1 (stereo unspecified) 1.64%
CC(=O)OCC(C)n1c(=O)c2ccccc2n1C(C)=O (stereo unspecified) -0.22%
CC(C)C(=O)Nc1c(C(=O)c2ccc(F)cc2)oc2ccccc12 -1.93%
O=C(Nc1nc2ccc(Cl)cc2s1)c1cc(-c2ccc(Cl)cc2)nc2ccccc12 4.5%
CSc1nc2nc3c(c(=O)n2[nH]1)CCC3 0.72%
COC(=O)Cc1nnn2c1[C@H](C)[C@@H](OC)c1cc(Br)ccc1-2 -1.33%
Cc1nc(CNc2ncnc3ccc(-c4ccc5c(c4)OCO5)cc23)cs1 -1.68%
CC(C)c1ccc(/C=C2\NC(=O)NC2=O)cc1 -2.26%
CC(C)CC(=O)NC(=S)NNC(=O)c1cccc([N+](=O)[O-])c1 1.89%
CC(=O)c1ccc(NC(=O)Cn2c(=O)oc3ccccc32)cc1 -1.53%
COc1ccc(CCNC(=O)CSc2nc3c([nH]2)c(=O)n(C)c(=O)n3C)cc1 -0.84%
COc1cc(NC(=O)CN(C)S(=O)(=O)c2ccc3nc(C)sc3c2)cc(OC)c1 -1.14%

activation, active:
O=C(O)CSCc1nc2ccccc2s1 5.6%
COc1ccccc1-c1nnc(NC(=O)c2ccc3ncsc3c2)o1 10.5%
N#Cc1ccc(C2N=C(c3ccccc3)NO2)cc1 (stereo unspecified) 5.73%
CC(=O)n1c(C=Nc2ccccc2)c(O)c2ccccc21 7.8%
COc1cc(/C=N/Nc2nc3ccccc3s2)ccc1O 11.4%
COc1ccc(-c2cn3ccc(C)cc3n2)cc1 7.15%
N#CC1=C(N)Oc2c(sc3ccccc23)C1c1ccco1 (stereo unspecified) 6.9%
O=c1c2c(nc3cc(-c4cccc(Cl)c4)[nH]n13)CCCC2 8.74%
CC(=O)Nc1cccc(-c2csc(Nc3cccc(C)n3)n2)c1 6.6%
Fc1ccc(CNc2nc3ccccc3n3nnnc23)cc1 5.66%
COc1ccc2nc(-c3ccccn3)ccc2c1 8.16%
COC(=O)C1=NN(c2ccccc2)C2C(=O)N(c3ccccc3OC)C(=O)C12 (stereo unspecified) 9.57%
COc1ccccc1OCC(=O)O/N=C(\N)c1ccccn1 7.16%
CN1C(=O)/C(=C\c2cc(Br)cs2)c2ccccc21 6.07%
NC(=O)Nc1ccccc1C(=O)NCCc1ccccc1 8.5%
CC(=O)Nc1ccc(NC(=O)COc2ccccc2C(=O)Nc2cccc(Cl)c2Cl)cc1 5.68%
Cc1ccnc(NC(=O)c2ccoc2C)c1 7.44%
Cc1ccc(-n2cc3ccc([N+](=O)[O-])cc3n2)cc1 9.08%
Cc1ccccc1Nc1nnc(SCC(=O)c2cc3ccccc3o2)s1 7.93%
CCOC(=O)c1cc2n(c1N)-c1ccccc1C2=O 6.53%
